# The sample as a whole holds a higher share of the strongest signals than the screen did.
# B1: LecB LY19 (Pseudomonas aeruginosa) (protein)
# chain: MATQGVFTLPANTQFGVTAFANSAGTQTVNVQVNNETVATFTGQSTNNGIIGSKVLNSGGGGKVQILVSVNGRSSDLVSAQVILANELNFALVGSEDSTDNDYNDAVVVINWPLG
# Assays:
# Assay in all cases: glycan array binding signal (z-score within array); higher = stronger binding
# Conditions in all cases: glycan notation: IUPAC condensed, linker removed
# [1] = molecular target: Fuc(a1-2)Gal(b1-3)GalNAc(b1-3)Gal(a1-4)Gal(b1-4)Glc
# How it was run: (§1)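 The Consortium for Functional Glycomics database supplied 3228 glycan arrays, of which those lacking an available protein sequence were dropped. The binding signal, a within-array Z-score, was averaged across arrays of the same protein sequence and across linkers. Negative scores can be read as non-binding.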
# [2] = molecular target: Fuc(a1-2)Gal(b1-3)GlcNAc(b1-3)Gal(b1-4)Glc
# How it was run: as §1
# [3] = molecular target: Fuc(a1-2)Gal(b1-3)GlcNAc(b1-3)GalNAc
# How it was run: as §1
# [4] = molecular target: Fuc(a1-2)Gal(b1-3)[Fuc(a1-4)]GlcNAc(b1-3)[Fuc(a1-3)[Gal(b1-4)]GlcNAc(b1-6)]Gal(b1-4)Glc
# How it was run: as §1
# Fuc(a1-2)Gal(b1-4)Glc = molecular target: Fuc(a1-2)Gal(b1-4)Glc
# How it was run: as §1
# Fuc(a1-2)Gal(b1-4)Glc6S = molecular target: Fuc(a1-2)Gal(b1-4)Glc6S
# How it was run: as §1
# [5] = molecular target: Fuc(a1-2)Gal(b1-4)GlcNAc(b1-3)Gal(b1-4)GlcNAc
# How it was run: as §1
# [6] = molecular target: Fuc(a1-2)Gal(b1-4)GlcNAc(b1-3)Gal(b1-4)GlcNAc(b1-3)Gal(b1-4)GlcNAc
# How it was run: as §1
# [7] = molecular target: Fuc(a1-2)Gal(b1-4)[Fuc(a1-3)]GlcNAc
# How it was run: as §1
# [8] = molecular target: Fuc(a1-2)Gal(b1-4)[Fuc(a1-3)]GlcNAc(b1-2)Man(a1-3)[Fuc(a1-2)Gal(b1-4)[Fuc(a1-3)]GlcNAc(b1-2)Man(a1-6)]Man(b1-4)GlcNAc(b1-4)[Fuc(a1-6)]GlcNAc
# How it was run: as §1
# [9] = molecular target: Fuc(a1-2)Gal(b1-4)[Fuc(a1-3)]GlcNAc(b1-2)[Fuc(a1-2)Gal(b1-4)[Fuc(a1-3)]GlcNAc(b1-4)]Man(a1-3)[Fuc(a1-2)Gal(b1-4)[Fuc(a1-3)]GlcNAc(b1-2)Man(a1-6)]Man(b1-4)GlcNAc(b1-4)GlcNAc
# How it was run: as §1
# [10] = molecular target: Fuc(a1-2)Gal(b1-4)[Fuc(a1-3)]GlcNAc(b1-3)Gal(b1-4)[Fuc(a1-3)]GlcNAc
# How it was run: as §1
# [11] = molecular target: Fuc(a1-2)Gal(b1-4)[Fuc(a1-3)]GlcNAc(b1-3)Gal(b1-4)[Fuc(a1-3)]GlcNAc(b1-3)Gal(b1-4)[Fuc(a1-3)]GlcNAc
# How it was run: as §1
# [12] = molecular target: Fuc(a1-2)[Gal(a1-3)]Gal(b1-3)GlcNAc
# How it was run: as §1
# [13] = molecular target: Fuc(a1-2)[Gal(a1-3)]Gal(b1-3)GlcNAc(b1-2)Man(a1-3)[Fuc(a1-2)[Gal(a1-3)]Gal(b1-3)GlcNAc(b1-2)Man(a1-6)]Man(b1-4)GlcNAc(b1-4)[Fuc(a1-6)]GlcNAc
# How it was run: as §1
# [14] = molecular target: Fuc(a1-2)[Gal(a1-3)]Gal(b1-4)GlcNAc(b1-2)Man
# How it was run: as §1
# [15] = molecular target: Fuc(a1-2)[GalNAc(a1-3)]Gal(b1-3)GalNAc(a1-3)[Fuc(a1-2)]Gal(b1-4)GlcNAc
# How it was run: as §1
# [16] = molecular target: Fuc(a1-2)[GalNAc(a1-4)]Gal(b1-4)GlcNAc
# How it was run: as §1
# [17] = molecular target: Fuc(a1-3)[Gal(b1-4)]GlcNAc
# How it was run: as §1
# [18] = molecular target: Fuc(a1-3)[Gal(b1-4)]GlcNAc(b1-3)Gal(b1-4)[Fuc(a1-3)]GlcNAc(b1-3)Gal(b1-4)[Fuc(a1-3)]GlcNAc
# How it was run: as §1
# Gal(a1-3)Gal = molecular target: Gal(a1-3)Gal
# How it was run: as §1
# Gal(b1-2)Gal = molecular target: Gal(b1-2)Gal
# How it was run: as §1
# [19] = molecular target: Gal(b1-3)GlcNAc(a1-6)Gal(b1-4)GlcNAc
# How it was run: as §1
# [20] = molecular target: Gal(b1-3)GlcNAc(b1-2)Man(a1-3)[GlcNAc(b1-4)][Gal(b1-3)GlcNAc(b1-2)Man(a1-6)]Man(b1-4)GlcNAc(b1-4)GlcNAc
# How it was run: as §1
# [21] = molecular target: Gal(b1-3)GlcNAc(b1-3)Gal(b1-4)GlcNAc
# How it was run: as §1
# [22] = molecular target: Gal(b1-3)GlcNAc(b1-3)Gal(b1-4)[Fuc(a1-3)]GlcNAc(b1-6)[Gal(b1-3)GlcNAc(b1-3)]Gal(b1-4)Glc
# How it was run: as §1
# Gal(b1-3)GlcNAc6S = molecular target: Gal(b1-3)GlcNAc6S
# How it was run: as §1
# [23] = molecular target: Gal(b1-3)[Fuc(a1-4)]GlcNAc(b1-3)Gal(b1-3)[Fuc(a1-4)]GlcNAc
# How it was run: as §1
# [24] = molecular target: Gal(b1-3)[Fuc(a1-4)]GlcNAc(b1-3)Gal(b1-4)[Fuc(a1-3)]GlcNAc
# How it was run: as §1
# Gal(b1-4)GlcNAc = molecular target: Gal(b1-4)GlcNAc
# How it was run: as §1
# [25] = molecular target: Gal(b1-4)GlcNAc(b1-2)[Gal(b1-4)GlcNAc(b1-4)]Man(a1-3)[Gal(b1-4)GlcNAc(b1-2)Man(a1-6)]Man(b1-4)GlcNAc(b1-4)GlcNAc
# How it was run: as §1
# [26] = molecular target: Gal(b1-4)GlcNAc(b1-2)[Gal(b1-4)GlcNAc(b1-6)]Man(a1-6)[GlcNAc(b1-4)][Gal(b1-4)GlcNAc(b1-2)Man(a1-3)]Man(b1-4)GlcNAc(b1-4)GlcNAc
# How it was run: as §1
# [27] = molecular target: Gal(b1-4)GlcNAc(b1-3)Gal(b1-4)GlcNAc(b1-6)[Gal(b1-3)]GalNAc
# How it was run: as §1
# [28] = molecular target: Gal(b1-4)GlcNAc(b1-3)[GlcNAc(b1-6)]Gal(b1-4)GlcNAc
# How it was run: as §1
# [29] = molecular target: Gal3S(b1-3)[Fuc(a1-4)]GlcNAc
# How it was run: as §1
# Gal6S(b1-4)Glc6S = molecular target: Gal6S(b1-4)Glc6S
# How it was run: as §1
# GalNAc(b1-6)GalNAc = molecular target: GalNAc(b1-6)GalNAc
# How it was run: as §1
# Glc(a1-6)Glc(a1-6)Glc = molecular target: Glc(a1-6)Glc(a1-6)Glc
# How it was run: as §1
# [30] = molecular target: GlcNAc(b1-2)[GlcNAc(b1-4)]Man(a1-3)[GlcNAc(b1-4)][GlcNAc(b1-2)Man(a1-6)]Man(b1-4)GlcNAc(b1-4)GlcNAc
# How it was run: as §1
# [31] = molecular target: GlcNAc(b1-3)Gal(b1-3)GalNAc
# How it was run: as §1
# [32] = molecular target: GlcNAc(b1-3)Gal(b1-4)GlcNAc(b1-3)Gal(b1-4)GlcNAc(b1-3)Gal(b1-4)GlcNAc(b1-3)Gal(b1-4)GlcNAc(b1-2)[GlcNAc(b1-3)Gal(b1-4)GlcNAc(b1-3)Gal(b1-4)GlcNAc(b1-3)Gal(b1-4)GlcNAc(b1-3)Gal(b1-4)GlcNAc(b1-6)]Man(a1-6)[GlcNAc(b1-3)Gal(b1-4)GlcNAc(b1-3)Gal(b1-4)GlcNAc(b1-3)Gal(b1-4)GlcNAc(b1-3)Gal(b1-4)GlcNAc(b1-2)Man(a1-3)]Man(b1-4)GlcNAc(b1-4)[Fuc(a1-6)]GlcNAc
# How it was run: as §1
# Man(a1-6)Man = molecular target: Man(a1-6)Man
# How it was run: as §1
# [33] = molecular target: Neu5Ac(a2-3)Gal(b1-4)GlcNAc(b1-3)Gal(b1-4)GlcNAc
# How it was run: as §1
# [34] = molecular target: Neu5Ac(a2-3)Gal(b1-4)GlcNAc(b1-3)Gal(b1-4)GlcNAc(b1-6)[Gal(b1-3)]GalNAc
# How it was run: as §1
# [35] = molecular target: Neu5Ac(a2-3)Gal(b1-4)GlcNAc(b1-6)[Gal(b1-3)]GalNAc
# How it was run: as §1
# [36] = molecular target: Neu5Ac(a2-3)[GalNAc(b1-4)]Gal(b1-4)GlcNAc(b1-3)GalNAc
# How it was run: as §1
# [37] = molecular target: Neu5Ac(a2-6)Gal(b1-4)GlcNAc(b1-2)Man(a1-3)[Neu5Ac(a2-3)Gal(b1-4)GlcNAc(b1-2)Man(a1-6)]Man(b1-4)GlcNAc(b1-4)GlcNAc
# How it was run: as §1
# [38] = molecular target: Neu5Ac(a2-6)Gal(b1-4)GlcNAc(b1-2)Man(a1-6)[Man(a1-3)]Man(b1-4)GlcNAc(b1-4)GlcNAc
# How it was run: as §1
# [39] = molecular target: Neu5Ac(a2-6)GalNAc(b1-4)GlcNAc
# How it was run: as §1
# [40] = molecular target: Neu5Ac(a2-8)Neu5Ac(a2-8)Neu5Ac(a2-3)[GalNAc(b1-4)]Gal(b1-4)Glc
# How it was run: as §1
# Neu5Gc(a2-3)Gal(b1-4)Glc = molecular target: Neu5Gc(a2-3)Gal(b1-4)Glc
# How it was run: as §1
# [41] = molecular target: Neu5Gc(a2-8)Neu5Gc(a2-3)Gal(b1-4)GlcNAc(b1-3)Gal(b1-4)GlcNAc
# How it was run: as §1
binder,measurement,setting,value
B1,glycan array binding signal (z-score),[1],1.77
same,glycan array binding signal (z-score),[2],1.85
same,glycan array binding signal (z-score),[3],1.49
same,glycan array binding signal (z-score),[4],1.32
same,glycan array binding signal (z-score),Fuc(a1-2)Gal(b1-4)Glc,1.5
same,glycan array binding signal (z-score),Fuc(a1-2)Gal(b1-4)Glc6S,1.37
same,glycan array binding signal (z-score),[5],3.29
same,glycan array binding signal (z-score),[6],3.69
same,glycan array binding signal (z-score),[7],2.54
same,glycan array binding signal (z-score),[8],5.32
same,glycan array binding signal (z-score),[9],0.085
same,glycan array binding signal (z-score),[10],5.07
same,glycan array binding signal (z-score),[11],3.27
same,glycan array binding signal (z-score),[12],-0.452
same,glycan array binding signal (z-score),[13],0.089
same,glycan array binding signal (z-score),[14],9.41
same,glycan array binding signal (z-score),[15],-0.497
same,glycan array binding signal (z-score),[16],2.12
same,glycan array binding signal (z-score),[17],1.65
same,glycan array binding signal (z-score),[18],2.77
same,glycan array binding signal (z-score),Gal(a1-3)Gal,-0.538
same,glycan array binding signal (z-score),Gal(b1-2)Gal,-0.514
same,glycan array binding signal (z-score),[19],-0.55
same,glycan array binding signal (z-score),[20],-0.306
same,glycan array binding signal (z-score),[21],-0.553
same,glycan array binding signal (z-score),[22],0.2
same,glycan array binding signal (z-score),Gal(b1-3)GlcNAc6S,-0.533
same,glycan array binding signal (z-score),[23],3.35
same,glycan array binding signal (z-score),[24],4.05
same,glycan array binding signal (z-score),Gal(b1-4)GlcNAc,-0.551
same,glycan array binding signal (z-score),[25],-0.3
same,glycan array binding signal (z-score),[26],-0.542
same,glycan array binding signal (z-score),[27],-0.545
same,glycan array binding signal (z-score),[28],0.575
same,glycan array binding signal (z-score),[29],3.07
same,glycan array binding signal (z-score),Gal6S(b1-4)Glc6S,-0.533
same,glycan array binding signal (z-score),GalNAc(b1-6)GalNAc,-0.559
same,glycan array binding signal (z-score),Glc(a1-6)Glc(a1-6)Glc,-0.491
same,glycan array binding signal (z-score),[30],-0.556
same,glycan array binding signal (z-score),[31],-0.542
same,glycan array binding signal (z-score),[32],0.196
same,glycan array binding signal (z-score),Man(a1-6)Man,-0.329
same,glycan array binding signal (z-score),[33],-0.547
same,glycan array binding signal (z-score),[34],-0.554
same,glycan array binding signal (z-score),[35],-0.147
same,glycan array binding signal (z-score),[36],-0.553
same,glycan array binding signal (z-score),[37],-0.539
same,glycan array binding signal (z-score),[38],0.735
same,glycan array binding signal (z-score),[39],-0.55
same,glycan array binding signal (z-score),[40],-0.546
same,glycan array binding signal (z-score),Neu5Gc(a2-3)Gal(b1-4)Glc,-0.511
same,glycan array binding signal (z-score),[41],-0.556

# — the supplement of paper PMC8728848
